Source: PubChem
A selection: hits, their analogues and other compounds. The true share with any hit is near 19%.
TDP1 inh: TDP1 (human) enzyme inhibition; 0.28% of 350,000 active; Q9NUW8; recombinant TDP1, AlphaScreen DNA substrate cleavage; Potency, µM (doses to about 130 µM), without a hit: top-dose activity change, negative = inhibition, actives largely listed as inhibitors; further: potency means the concentration at half of the fitted maximal effect; on the % scale 0 is the no-effect control and ±100 the full control effect; nearly all actives have a fitted effect of over 40% in size
Target sequence (Q9NUW8 whole entry, looked up): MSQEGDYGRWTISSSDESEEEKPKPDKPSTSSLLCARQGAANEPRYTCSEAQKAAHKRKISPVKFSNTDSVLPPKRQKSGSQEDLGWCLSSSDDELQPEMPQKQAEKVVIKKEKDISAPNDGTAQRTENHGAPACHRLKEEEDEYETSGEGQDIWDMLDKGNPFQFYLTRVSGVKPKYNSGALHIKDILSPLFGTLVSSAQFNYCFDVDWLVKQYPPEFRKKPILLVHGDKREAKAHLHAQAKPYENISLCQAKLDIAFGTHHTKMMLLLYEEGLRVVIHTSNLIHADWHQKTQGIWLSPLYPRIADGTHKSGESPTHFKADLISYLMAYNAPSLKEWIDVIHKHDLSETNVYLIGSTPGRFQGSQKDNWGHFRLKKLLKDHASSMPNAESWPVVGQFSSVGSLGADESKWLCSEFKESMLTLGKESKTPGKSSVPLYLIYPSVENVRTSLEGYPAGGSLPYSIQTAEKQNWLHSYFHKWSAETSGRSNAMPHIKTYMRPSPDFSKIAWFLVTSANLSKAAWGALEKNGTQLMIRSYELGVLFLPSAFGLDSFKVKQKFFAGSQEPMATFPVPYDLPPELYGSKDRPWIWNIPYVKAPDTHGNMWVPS
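E. coli-derived human Tdp1, 1 nM final. Cpd preinc 15 min RT; substrate 15 nM final, 5 min RT; AS bead mix 10 ug/ml final, 10 min RT. Signal loss = tyrosine-FITC cleavage. No-enzyme wells = max signal.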
DT40 TDP1 CPT: DT40-hTDP1 cell growth loss with CPT; chicken DT40 Tdp1-/-;hTDP1 cells + 20 nM CPT, ATP luminescence, 48 h; Potency, µM (highest dose often 46.2 µM), without a hit: at the top dose activity change, negative = growth inhibition, most hits filed as inhibitors; 12% of 420,000 active; AID 686979; further: potency means the concentration at half of the fitted maximal effect; on the % scale 0 is the no-effect control and ±100 the full control effect; nearly all actives have a fitted effect of over 55% in size
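Cell growth measured by CellTiter-Glo luminescence after a minimum 48 h, 37 C compound exposure with 20 nM CPT in Tdp1-knockout DT40 cells stably expressing hTDP1, seeded 400/well; qHTS titration format.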
DT40 TDP1 no CPT: qHTS for Inhibitors of human tyrosyl-DNA phosphodiesterase 1 (TDP1): qHTS in cells in absence of CPT; DT40 Tdp1-/- hTDP1 cells, no CPT, ATP luminescence, 48 h; Potency, µM (highest dose often 46.2 µM), inactives show at the top dose activity change, negative = growth inhibition, hits mostly inhibitors; 15% of 420,000 active; AID 686978, 2013; further: potency means the concentration at half of the fitted maximal effect; on the % scale 0 is the no-effect control and ±100 the full control effect; nearly all actives have a fitted effect of over 55% in size
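Luminescent ATP content (CellTiter-Glo) served as the growth readout. Knockout chicken DT40 cells expressing human TDP1 were exposed to compounds without camptothecin for a minimum 48 hr at 37 °C.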
IL-1B inflam inh: blocks inflammasome-driven IL-1 beta release. 4.7% of 360,000 active. activity change, % at 57.5 µM. THP-1 LPS/ATP IL-1B secretion, AlphaLISA, 16 h; hits give low values; in the data active means activity change below about -50%; inconclusive means mostly about -30% to -49%; further: on the % scale 0 is the no-effect control and ±100 the full control effect
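Secreted IL-1B measured by AlphaLISA bead assay after 16 h compound exposure of THP-1 cells; compounds (final up to 57.5 uM) added 1 h before LPS (250 ng/mL) and ATP (1.25 mM) stimulation; lower signal means less secretion.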
HepG2 tox: HepG2 cytotoxicity, counter-screen for TGF-b inhibitors; HepG2 CAGA-GFP viability, ATP luminescence, 18 h; Potency, µM (top dose mostly 46.1 µM), for the others: top-dose activity change, negative = cytotoxicity, hits mostly cytotoxic; 0.76% of 410,000 active; further: potency means the concentration at half of the fitted maximal effect
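HepG2 CAGA-GFP cells (1000/well, DMEM with 1% FBS) received compound, then TGF-beta at 500 pg/mL final, and were incubated 18 hours at 37 degrees C. Viability was read by CellTiter-Glo luminescence. Media-only wells were set as complete cell-killing and DMSO as no toxicity.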
TGFb SMAD3 inh: TGF-b pathway inhibition; HepG2 CAGA-GFP TGF-b/SMAD3 reporter, GFP fluorescence, 18 h; TGF-beta stimulated, 500 pg/mL final; Potency, µM (top dose mostly 46.1 µM), for the others: top-dose activity, negative = inhibition, actives largely listed as inhibitors; 1.2% of 410,000 active; AID 588855; further: potency means the concentration at half of the fitted maximal effect; on the % scale 0 is the no-effect control and ±100 the full control effect; nearly all actives have a fitted effect of over 65% in size
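Cell-based qHTS in HEPG2 carrying a CAGA-GFP Smad reporter; compounds added before 500 pg/mL final TGF-beta, 18 h incubation at 37 degrees C, GFP fluorescence quantified per cell by imaging cytometry.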
Numbers without * were called inactive; ? = inconclusive; nt = not tested or not shown; [ ] = another dose, or the depositor's remark. Unless noted, the call rests on the fitted dose curve; in most records, active means well fitted curve in the direction sought with a large enough effect; inconclusive means small, poorly fitted or top-dose-only effect, or another doubt; inactive means no such curve, though single readings can be large; an effect the other way counts as inactive or inconclusive.

SMILES	TDP1 inh	DT40 TDP1 CPT	DT40 TDP1 no CPT	IL-1B inflam inh	HepG2 tox	TGFb SMAD3 inh
COCCNc1nc(-c2ccccc2C)nc2ccccc12	-15%[56.1 µM]	?	18µM*	nt	nt	nt
CCN(C(=O)Cn1nnc2sc(-c3ccccc3)cc2c1=O)c1cccc(C)c1	0%	16µM*	?	nt	-1%	-10%
COCC(=O)N1CCC2(CCN(Cc3ccccc3OC)CC2)CC1	nt	5%	-9%	nt	nt	nt
O=C(c1ccc(N2CCCC2)c([N+](=O)[O-])c1)N1CCN(CCO)CC1	-11%	0%	26%	21	7.9µM*	-3%
CCCCN1C(=O)CN(C2CCCCCC2)C(=O)C1c1ccc(OCCC)c(OC)c1 (centres undefined)	5%	12µM*	?	nt	-23%	-11%
O=C(NCc1ccccc1Cl)c1cccc(OC2CCN(C(=O)C3CC3)CC2)c1	1%	16µM*	?	-2	-18%	2%
CN1c2ccc(Cl)cc2-c2nc(SCC(=O)NCc3ccc(F)cc3)ncc2S1(=O)=O	3%	-18%	-10%	nt	9%	24%
CC(C)(C)OC(=O)N1CCC(CC2CC(c3ccccc3)=NO2)(C(=O)NCc2ccccc2)CC1 (centres undefined)	0%	?	?	-25	-15%	?
CCOC(=O)C1(CC2CC2)CCN(Cc2cnc(-c3ccc(OC)cc3)nc2)CC1	nt	?	16µM*	33	-11%	-30%
CCc1ccc(NC(=O)C(C)n2nnc3sc(-c4ccccc4)cc3c2=O)cc1 (centres undefined)	7%	?	?	nt	-18%	-1%
CC(C)NC(=O)Cc1csc2nc(-c3ccccc3)cn12	4%	-10%	13%	nt	3%	6%
Cc1ccc2oc(=O)n(CCCOc3ccc(Cl)cc3)c2c1	nt	?	?	nt	-21%	?
Cc1nnsc1C(=O)N(Cc1ccccc1)C(C)C	nt	2%	1%	-8	-1%	2%
Cc1ccc(-c2cc(C(=O)N3N=C(C(F)F)CC3(O)C(F)F)c3ccccc3n2)cc1C (centres undefined)	4%	18µM*	?	-71*	20µM*	?
CC(C)(C)c1cc(C(=O)NNC(=O)Nc2cccc(Cl)c2)n(Cc2ccccc2)n1	5%	?	?	24	-49%	?
Cc1cccc(N2CCN(C(=O)NCc3ccc(Cl)cc3)CC2)c1	5%[56.1 µM]	?	21µM*	-6	-13%	18%
COc1cc(C2(c3ccc(O)c(OC)c3)C(=O)Nc3c(C)cc(Br)cc32)ccc1O	nt	2%	0%	-102*	2%	?
CN(C)CC(C)(O)c1ccc2c(c1)CN(Cc1cccn1-c1cccnc1)CCO2 (centres undefined)	nt	19%[9.04 µM]	-13%	nt	nt	nt
CC(C)[C@H](NC(=O)c1ccc(C(C)(C)C)cc1)C(=O)Nc1nnc(C2CC2)s1	4%	23µM*	?	-3	-24%	?
COc1ccc(NC(=O)Cn2c(=O)oc3cc(S(=O)(=O)N4CCCC4)ccc32)c(OC)c1	nt	?	?	11	0%	3%
O=C(COC(=O)c1cc(-c2ccc(F)cc2)nc2ccccc12)NCC1CCCO1 (centres undefined)	3%	-11%	-7%	-29	-11%	-1%
COc1ccccc1N1CCN(C(=O)C(Sc2ccccc2)c2ccccc2)CC1 (centres undefined)	0%	18µM*	?	?	8%	?
CCn1c(=O)cc(SCC(=O)Nc2ccc(Cl)cc2)c2ccccc21	2%	20%	-17%	-4	-42%	16%
COc1ccc(/C(C)=N/Nc2nccnc2Cl)cc1	0%	-16%	-9%	-52*	-64%	?
COc1ccc(C)cc1Nc1nc(C)nc2sc(C)cc12	nt	?	21µM*	22	-15%	-4%
SMILES	TDP1 inh	DT40 TDP1 CPT	DT40 TDP1 no CPT	IL-1B inflam inh	HepG2 tox	TGFb SMAD3 inh
CC(=O)c1ccc(N=Nc2ccc(C)cc2)cc1	8%	9%	-19%	-19	-12%	-4%
CCC(=O)NC(=S)NNC(=O)c1ccc([N+](=O)[O-])cc1	3%	?	18µM*	1	7%	0%
O=C(CSc1nnc(-c2cnccn2)n1Cc1ccco1)c1ccccc1	2%	-14%	-6%	-8	-5%	-26%
COc1cc(-c2cc(C(=O)Nc3ccc(N4CCOCC4)cc3)c3ccccc3n2)cc(OC)c1OC	9%	2.6µM*	1.8µM*	84	-1%	16%
COc1cccc(-c2cc(C(=O)Nc3c(C)nn(Cc4ccccc4)c3C)no2)c1	4%	?	18µM*	-28	-1%	6%
C=Cc1ccc([C@H]2N[C@@H](C(=O)O)CC[C@@H]2C)cc1	8%[21 µM]	nt	nt	nt	nt	nt
COc1ccc(Cl)cc1CC=NNC(=O)c1ccncc1	nt	9.2µM*	12µM*	37	-5%	?
CCOC1=C2[C@@H](CN(S(=O)(=O)c3ccc(C)cc3)[C@H]2c2ccccc2Cl)[C@H]2C(=O)N(Cc3ccccc3)C(=O)[C@H]2C1	nt	18µM*	15µM*	-15	-13%	?
Cc1ccc2nc3n(c(=O)c2c1)-c1cc2ccccc2cc1C(=O)NC3Cc1ccc(O)cc1 (centres undefined)	nt	-8%	-14%	28	-2%	?
O=S(=O)(NCc1ccccc1)c1ccc(Br)c2nsnc12	5%	4%	-26%	-72*	2%	0%
C/C(CCN1CCCc2nc(C)c(C)cc21)=N\OC[C@@H](C)[C@H](OCc1ccccc1)C(C)C	10%[21 µM]	nt	nt	nt	nt	nt
CCc1cccc(C)c1Nc1c(-c2ccsc2)nc2ncccn12	0%	5.8µM*	7.3µM*	nt	-33%	?
O=C(CSc1nnnn1-c1ccccc1)Nc1ccc(N2CCOCC2)cc1	8%	6%	-13%	19	0%	58%
COC(=O)CC1c2ccccc2C=C(C2CC2)N1C(=O)OC (centres undefined)	4%	nt	nt	nt	nt	nt
